Source: PubChem BioAssay (NCATS)
Records with an inconclusive call do not appear. The source made the active and inactive calls. Calls follow the shape of the dose curve; as a rule, active = well fitted curve in the direction sought with a large enough effect; inconclusive = small, poorly fitted or top-dose-only effect, or another doubt; inactive = no such curve, though single readings can be large; an effect the other way counts as inactive or inconclusive.

How the values were obtained:
NIH3T3 = assay: qHTS assay to identify novel small-molecules to repurpose for Merkel cell carcinoma treatment (AID 1296009); details: MCC and control cell lines, CellTiter-Glo viability, 72 h; at 44.8 µM (top of the series) unless noted; also: nearly all actives have a fitted effect of over 60% in size
In short: (§1)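 Cells were treated for 72 hr at 37 degree celsius with compounds in 8- or 11-point dose response. Viability was read by CellTiter-Glo luminescence, normalized to no-cell (cytotoxicity) and DMSO controls.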

C33A = assay: Primary qHTS to identify gynecologic anti-cancer compounds using libraries of approved drugs and bioactive compounds (AID 1345084); details: Gynecologic cancer cell panel viability, ATPlite luminescence, 48 h; series mostly up to 57.5 µM; also: nearly all actives have a fitted effect of over 55% in size
In short: (§2)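 Measured: luminescence after ATPlite addition (15 min, RT). Exposure: 48 h, 37 C, 5% CO2.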

CAOV3 = assay: as above; details: Gynecologic cancer cell panel viability, ATPlite luminescence, 48 h; series mostly up to 57.5 µM
In short: as §2

CASKI = assay: as above; details: Gynecologic cancer cell panel viability, ATPlite luminescence, 48 h; series mostly up to 57.5 µM
In short: as §2

Es-2 = assay: as above; details: Gynecologic cancer cell panel viability, ATPlite luminescence, 48 h; series mostly up to 57.5 µM
In short: as §2

HeLa = assay: as above; details: Gynecologic cancer cell panel viability, ATPlite luminescence, 48 h; series mostly up to 57.5 µM
In short: as §2

Hek293T = assay: as above; details: Gynecologic cancer cell panel viability, ATPlite luminescence, 48 h, control line for the selectivity index; series mostly up to 57.5 µM
In short: as §2

JEG-3 = assay: as above; details: Gynecologic cancer cell panel viability, ATPlite luminescence, 48 h; series mostly up to 57.5 µM
In short: as §2

UISO = assay: qHTS assay to identify novel small-molecules to repurpose for Merkel cell carcinoma treatment (AID 1296009); details: MCC and control cell lines, CellTiter-Glo viability, 72 h; series mostly up to 46 µM; also: nearly all actives have a fitted effect of over 60% in size
In short: as §1

WaGa = assay: as above; details: MCC and control cell lines, CellTiter-Glo viability, 72 h; series mostly up to 46 µM
In short: as §1
% is scaled to controls: 0 for no effect and ±100 for the full control effect.

CC(=O)OCC1=C[C@H](O)[C@@H]2C(C(=O)O)=CO[C@@H](O[C@@H]3O[C@H](CO)[C@@H](O)[C@H](O)[C@H]3O)[C@H]12
inactive: outcome (NIH3T3) inactive [at 17.4 µM] | Potency (C33A) | Potency (CAOV3) | Potency (CASKI) | Potency (Es-2) | Potency (HeLa) | Potency (Hek293T) | Potency (JEG-3)

CN1Cc2c(N)cccc2C(c2ccccc2)C1 (configuration not stated)
inactive: outcome (NIH3T3) | outcome (UISO) | outcome (WaGa) | Potency (C33A) | Potency (CAOV3) | Potency (CASKI) | Potency (Es-2) | Potency (HeLa) | Potency (Hek293T) | Potency (JEG-3)

COc1cc(/C=C/C(=O)OC2CC(C)=C(C(=O)O)/C2=C/CO[C@@H]2O[C@H](CO)[C@@H](O)[C@H](O)[C@H]2O)ccc1O (some centres not stated)
inactive: outcome (NIH3T3) inactive [at 17.4 µM] | Potency (C33A) | Potency (CAOV3) | Potency (CASKI) | Potency (Es-2) | Potency (HeLa) | Potency (Hek293T) | Potency (JEG-3)

COc1cc(COC2OC(CO)C(O)C(O)C2O)cc(OC)c1O (configuration not stated)
inactive: outcome (NIH3T3) | Potency (C33A) | Potency (CAOV3) | Potency (CASKI) | Potency (Es-2) | Potency (HeLa) | Potency (Hek293T) | Potency (JEG-3)

Cc1nn(C)c2c1C(c1ccc(C(F)(F)F)cc1)C(C#N)=C(N)O2 (configuration not stated)
inactive: outcome (NIH3T3) | Potency (C33A) | Potency (CAOV3) | Potency (CASKI) | Potency (Es-2) | Potency (HeLa) | Potency (Hek293T) | Potency (JEG-3)

Nc1ncnc2c1ncn2[C@H]1CCCO1
inactive: outcome (NIH3T3) | Potency (C33A) | Potency (CAOV3) | Potency (CASKI) | Potency (Es-2) | Potency (HeLa) | Potency (Hek293T) | Potency (JEG-3)

OC1COC(OCC2OC(OCCc3ccccc3)C(O)C(O)C2O)C(O)C1O (configuration not stated)
inactive: outcome (NIH3T3) inactive [at 17.4 µM] | Potency (C33A) | Potency (CAOV3) | Potency (CASKI) | Potency (Es-2) | Potency (HeLa) | Potency (Hek293T) | Potency (JEG-3)

CCOc1nc2cccc(C(=O)OCc3oc(=O)oc3C)c2n1Cc1ccc(-c2ccccc2-c2noc(O)n2)cc1
inactive: outcome (NIH3T3) | Potency (C33A) | Potency (CAOV3) | Potency (CASKI) | Potency (Es-2) | Potency (HeLa) | Potency (Hek293T) | Potency (JEG-3)

CC(CCC1C(C(=O)O)=CC(=O)CC1(C)C)O[C@@H]1O[C@H](CO)[C@@H](O)[C@H](O)[C@H]1O (some centres not stated)
inactive: outcome (NIH3T3) | Potency (C33A) | Potency (CAOV3) | Potency (CASKI) | Potency (Es-2) | Potency (HeLa) | Potency (Hek293T) | Potency (JEG-3)

COc1ccc2c(c1)OC[C@]1(O)c3cc4c(cc3O[C@H]21)OCO4
inactive: outcome (NIH3T3) | Potency (C33A) | Potency (CAOV3) | Potency (CASKI) | Potency (Es-2) | Potency (HeLa) | Potency (Hek293T) | Potency (JEG-3)

CC(=O)OC[C@@]12[C@H](O)C[C@@H](C)[C@]3(C[C@@H](c4ccoc4)OC3=O)[C@H]1C[C@H](O)C[C@]21CO1
inactive: outcome (NIH3T3) inactive [at 17.4 µM] | Potency (C33A) | Potency (CAOV3) | Potency (CASKI) | Potency (Es-2) | Potency (HeLa) | Potency (Hek293T) | Potency (JEG-3)

CC1(C)CCCC2(C)C3=C(C(=O)OC3O)C(O)CC12 (configuration not stated)
inactive: outcome (NIH3T3) | Potency (C33A) | Potency (CAOV3) | Potency (CASKI) | Potency (Es-2) | Potency (HeLa) | Potency (Hek293T) | Potency (JEG-3)

CN[C@@H]1[C@@H](O)[C@@H](O[C@@H]2[C@@H](O)[C@H](O[C@H]3O[C@H](CN)[C@@H](O)[C@H](O)[C@H]3O)[C@@H](N)C[C@H]2NC(=O)[C@@H](O)CN)OC[C@]1(C)O
inactive: outcome (NIH3T3) | Potency (C33A) | Potency (CAOV3) | Potency (CASKI) | Potency (Es-2) | Potency (HeLa) | Potency (Hek293T) | Potency (JEG-3)

CC(=O)O[C@@H]1[C@H](O[C@@H]2O[C@H](CO)[C@@H](O)[C@H](O)[C@H]2O)[C@@H](O[C@@H]2O[C@@H](C)[C@H](O)[C@@H](O[C@@H]3O[C@H](CO)[C@@H](O)[C@H](O)[C@H]3O)[C@H]2O)[C@H](OC(=O)C23CCC4(C)C(=CCC5C6(C)CC(O)C(O[C@@H]7O[C@H](C(=O)O)[C@@H](O)[C@H](O)[C@H]7O)C(C)(C(=O)O)C6CCC54C)C2CC(C)(C)CC3O)O[C@@H]1C (some centres not stated)
inactive: outcome (NIH3T3) inactive [at 9.27 µM] | activity change, negative = cytotoxicity (C33A) 3.56% [at 6.55 µM] | activity change, negative = cytotoxicity (CAOV3) 14.4% [at 6.55 µM] | activity change, negative = cytotoxicity (CASKI) 24.3% [at 6.55 µM] | activity change, negative = cytotoxicity (Es-2) 1.96% [at 6.55 µM] | activity change, negative = cytotoxicity (HeLa) -1.78% [at 6.55 µM] | activity change, negative = cytotoxicity (Hek293T) 14.8% [at 6.55 µM] | activity change, negative = cytotoxicity (JEG-3) 1.97% [at 6.55 µM]

CC(C)CC(=O)OC[C@H]1O[C@@](COC(=O)CC(C)C)(O[C@H]2O[C@H](CO)[C@@H](O)[C@H](O)[C@H]2O)[C@@H](OC(=O)CC(C)C)[C@@H]1OC(=O)CC(C)C
inactive: outcome (NIH3T3) inactive [at 17.4 µM] | Potency (C33A) | Potency (CAOV3) | Potency (CASKI) | Potency (Es-2) | Potency (HeLa) | Potency (Hek293T) | Potency (JEG-3)
